DT40 TDP1 no CPT = qHTS for Inhibitors of human tyrosyl-DNA phosphodiesterase 1 (TDP1): qHTS in cells in absence of CPT | DT40 Tdp1-/- hTDP1 cells, no CPT, ATP luminescence, 48 h | hit rate 15% among 420,000 | AID 686978, 2013 | Potency, µM (series often up to 46.2 µM), inactives show at the top dose activity change, negative = growth inhibition, hits mostly inhibitors; note: potency is the fitted concentration of half-maximal effect; % is set by controls: 0 for no effect and ±100 for the full control effect; nearly all actives have a fitted effect of over 55% in size
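No-CPT arm: Tdp1-/-;hTDP1 DT40 cells (400/well) plus compounds, incubated ≥48 hr at 37 °C. Readout CellTiter-Glo luminescence.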
TDP1 cell CPT = growth inhibition of DT40 Tdp1-/-;hTDP1 cells with camptothecin (screen for TDP1 inhibitors); chicken DT40 Tdp1-/-;hTDP1 cells + 20 nM CPT, ATP luminescence, 48 h; Potency, µM (highest dose often 46.2 µM), inactives show at the highest dose activity change, negative = growth inhibition, hits mostly inhibitors; hit rate 12% among 420,000; AID 686979; note: potency is the fitted concentration of half-maximal effect; % is set by controls: 0 for no effect and ±100 for the full control effect; nearly all actives have a fitted effect of over 55% in size
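Cell growth measured by CellTiter-Glo luminescence after a minimum 48 h, 37 C compound exposure with 20 nM CPT in Tdp1-knockout DT40 cells stably expressing hTDP1, seeded 400/well; qHTS titration format.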
HepG2 tox = counter-screen for TGF-b inhibitors: cytotoxicity in HepG2 cells; HepG2 CAGA-GFP viability, ATP luminescence, 18 h; Potency, µM (titrated, usually from 46.1 µM), inactives show at the top dose activity change, negative = cytotoxicity, actives largely listed as cytotoxic; hit rate 0.76% among 410,000; AID 588856; note: potency is the fitted concentration of half-maximal effect
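HepG2 CAGA-GFP cells (1000/well, DMEM with 1% FBS) received compound, then TGF-beta at 500 pg/mL final, and were incubated 18 hours at 37 degrees C. Viability was read by CellTiter-Glo luminescence. Media-only wells were set as complete cell-killing and DMSO as no toxicity.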
TGFb SMAD3 inh = inhibitors of TGF-b signaling | HepG2 CAGA-GFP TGF-b/SMAD3 reporter, GFP fluorescence, 18 h; TGF-beta stimulated, 500 pg/mL final | AID 588855 | hit rate 1.2% among 410,000 | Potency, µM (series often up to 46.1 µM), inactives show top-dose activity, negative = inhibition, usual class: inhibitors; note: potency is the fitted concentration of half-maximal effect; % is set by controls: 0 for no effect and ±100 for the full control effect; nearly all actives have a fitted effect of over 65% in size
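HEPG2 CAGA-GFP cells (1000/well, DMEM with 1% FBS) were pre-incubated 2 h at 37 degrees C, given compound by pin tool, then stimulated with TGF-beta at 500 pg/mL final for 18 h before per-cell GFP fluorescence imaging.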
IL1B secr inh = inhibitors of inflammasome signaling (IL-1 beta secretion). THP-1 LPS/ATP IL-1B secretion, AlphaLISA, 16 h; active compounds read low. activity change, % at 57.5 µM. hit rate 4.7% among 360,000. AID 743279; in the data active = activity change below about -50%; inconclusive = mostly about -30% to -49%; note: % is set by controls: 0 for no effect and ±100 for the full control effect
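THP-1 cells pretreated 1 hr with compounds (up to 57.5 uM final), then stimulated with LPS (250 ng/mL final) plus ATP (1.25 mM final); secreted IL-1B measured by AlphaLISA after 16 hr, decreased signal indicating inhibition.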
TDP1 block = blocks human tyrosyl-DNA phosphodiesterase 1 | Q9NUW8 | recombinant TDP1, AlphaScreen DNA substrate cleavage | hit rate 0.28% among 350,000 | Potency, µM (highest dose often 130 µM), inactives show at the highest dose activity change, negative = inhibition, most hits filed as inhibitors; note: potency is the fitted concentration of half-maximal effect; % is set by controls: 0 for no effect and ±100 for the full control effect; nearly all actives have a fitted effect of over 40% in size
Target sequence (Q9NUW8 whole entry, looked up): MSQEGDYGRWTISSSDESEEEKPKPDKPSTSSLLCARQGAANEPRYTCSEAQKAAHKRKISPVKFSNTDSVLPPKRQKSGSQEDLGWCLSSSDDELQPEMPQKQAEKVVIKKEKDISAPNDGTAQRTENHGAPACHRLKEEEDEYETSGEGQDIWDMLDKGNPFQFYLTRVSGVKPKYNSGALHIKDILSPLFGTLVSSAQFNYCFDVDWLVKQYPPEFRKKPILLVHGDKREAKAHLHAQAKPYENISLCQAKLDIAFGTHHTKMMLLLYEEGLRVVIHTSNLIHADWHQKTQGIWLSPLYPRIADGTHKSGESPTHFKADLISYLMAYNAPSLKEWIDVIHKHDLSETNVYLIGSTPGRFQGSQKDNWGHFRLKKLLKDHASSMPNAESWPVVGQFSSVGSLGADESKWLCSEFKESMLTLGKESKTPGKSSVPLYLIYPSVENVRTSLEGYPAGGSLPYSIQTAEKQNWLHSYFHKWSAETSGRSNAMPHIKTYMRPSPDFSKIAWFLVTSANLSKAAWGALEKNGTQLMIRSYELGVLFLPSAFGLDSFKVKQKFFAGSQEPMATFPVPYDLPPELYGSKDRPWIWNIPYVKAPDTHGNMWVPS
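Recombinant human Tdp1 (E. coli-expressed, 1 nM final) preincubated with compounds 15 min at room temperature, then 5'-biotin/3'-phosphotyrosine-FITC DNA substrate (15 nM final) added for 5 min. AlphaScreen beads (10 ug/ml final) added 10 min; cleavage lowers signal.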
* marks the source's active call; other numbers are inactive results; ? = inconclusive; nt = no result shown; [ ] = dose if it differs, or a comment. Only some compounds are listed: those with a hit (about 19% of all), similar ones and a draw of the others. Unless noted, calls come from the whole dose curve; as a rule, active = well fitted curve in the direction sought with a large enough effect; inconclusive = small, poorly fitted or top-dose-only effect, or another doubt; inactive = no such curve, though single readings can be large; an effect the other way counts as inactive or inconclusive.

SMILES	DT40 TDP1 no CPT	TDP1 cell CPT	HepG2 tox	TGFb SMAD3 inh	IL1B secr inh	TDP1 block
Nc1cc([N+](=O)[O-])ccc1Nc1ccccc1	6.51µM*	14.6µM*	-25.2%	-7.5%	-102.8*	7.4%
C=CCNC(=S)N1CCC(C(=O)c2ccc(F)cc2)CC1	?	?	14.4%	-20.2%	14.1	2.5%
COc1ccc(NC(=O)C(=O)NCC2CCCN2S(=O)(=O)c2cccs2)cc1 (stereo not drawn)	2.06µM*	2.31µM*	4.6%	?	-6.2	0.3%
COc1ccc(CNC(=O)Cn2c(=O)c3cccn3c3cccnc32)cc1	-27.2%	-4.9%	0.1%	0.1%	nt	2.6%
COc1cc(OC)cc(-c2nc(-c3cccc(C)c3)no2)c1	?	-19.4%	2.4%	1.6%	nt	-1.1%
NNC(=O)c1ccc(-c2cccc([N+](=O)[O-])c2)o1	-9.6%	?	-5.3%	-1.7%	-25.0	-2.7%
CCNC(=O)c1ccc(=O)n(Cc2ccc(Cl)cc2Cl)c1	-25.4%	-19.4%	0.6%	-0.6%	12.9	nt
CC(=O)c1c(C)[nH]c(C(=O)CSc2ncnc3sc(-c4ccccc4)cc23)c1C	?	9.2µM*	-8.3%	-12.3%	50.2	2.7%
CC(C)Cc1ccc(CN2CCCC(NC(=O)c3nn(C)c(=O)c4ccccc34)C2)cc1 (stereo not drawn)	?	?	-29.2%	?	-13.5	7.7%
CCOC(=O)C1=C(C)N(CC(C)C)C(=O)C1	2.1%	3.5%	14.4%	-1.2%	0.0	2.6%
COc1ccc(C(=O)N2CCN(c3cccc(Cl)c3)CC2)cc1	16.4µM*	?	6.8%	1.5%	-59.0*	1.2%
Cn1c(NCC(O)CO)nc2c1c(=O)n(Cc1ccc(Cl)c(Cl)c1)c(=O)n2C (stereo not drawn)	?	?	4.0%	3.1%	-6.5	7.0%
COc1cccc(OCCNCc2ccccc2)c1	18.4µM*	?	-22.2%	-9.0%	-18.7	nt
O=C(CCCCCNC(=O)c1ccccc1)N/N=C/c1ccccc1O	-14.0%	-1.3%	-23.6%	-9.4%	23.3	8.1%
CC1=CC(C)(C)n2c(O)c(N=N)c3cc(C)cc1c32	23.1µM*	?	-1.6%	?	-60.4*	8.2%
Cc1cccc2nc(CSc3ccccc3N)cn12	?	-9.4%	12.9%	9.0%	31.6	nt
COc1ccc(NS(=O)(=O)c2ccc3oc(SC(C)C(N)=O)nc3c2)cc1 (stereo not drawn)	11.6µM*	16.4µM*	-20.0%	-3.6%	-11.9	7.3%
Fc1ccc(NC(=S)Nc2ccc(Br)cc2)cc1	9.2µM*	8.2µM*	-56.7%	?	-92.8*	-4.2%
CCc1ccc(C(=O)COC(=O)C(Cc2c[nH]c3ccccc23)NC(=O)c2ccc(Br)cc2)cc1 (stereo not drawn)	-28.3%	-21.9%	-19.8%	-43.4%	nt	1.3%[12.3 µM]
COc1ccccc1C1C(C(C)=O)=C(C)N=c2s/c(=C\c3cc(OC)c(OC)c(OC)c3)c(=O)n21 (stereo not drawn)	20.6µM*	16.4µM*	-39.9%	5.8%	9.4	2.4%
COc1ccc(C2C(C(=O)Nc3ccccc3OC)=C(C)Nc3c(C(=O)Nc4ccccc4)cnn32)c(OC)c1 (stereo not drawn)	?	20.6µM*	-10.0%	-24.6%	nt	3.2%
CCOc1ccc(S(=O)(=O)N2CCCCC2)c2ccccc12	20.6µM*	18.4µM*	-75.8%	-0.1%	11.9	-2.9%
CCOC(=O)C(=NCC1CCCO1)NNc1ccccc1Cl (stereo not drawn)	-9.8%	6.5%	1.26µM*	-4.6%	3.3	7.5%
Cc1ccc(NC(=O)C2(C)CCN2C(=O)Cc2ccccc2)cc1C (stereo not drawn)	16.4µM*	?	1.9%	4.2%	8.5	nt
CCN(CC)C(=O)COc1ccc(N(C)S(=O)(=O)c2ccc(NC(C)=O)cc2)cc1	2.4%	?	-18.2%	-1.0%	-16.8	nt
SMILES	DT40 TDP1 no CPT	TDP1 cell CPT	HepG2 tox	TGFb SMAD3 inh	IL1B secr inh	TDP1 block
O=C(Nc1ccc2c(c1)OCCO2)C(c1ccncc1)n1c(=O)c(-c2ccco2)nc2ccccc21 (stereo not drawn)	?	10.3µM*	nt	nt	-14.1	nt
CCn1c(=O)c2cc(C(=O)N(C)c3cc(C)ccc3OC)sc2c2ccccc21	?	?	-24.6%	?	-84.5*	3.9%
CC(/C=C/c1ccccc1)=N/NC(=O)c1cc([N+](=O)[O-])cc([N+](=O)[O-])c1	5.17µM*	5.17µM*	-27.4%	-2.9%	0.0	0.0%
COc1ccccc1CNC(=O)C12CC3CC(CC(C3)C1)C2	?	?	1.3%	-13.3%	11.8	nt
CCOc1ccc(NC(=O)C2CCCN(S(=O)(=O)c3cccc4nsnc34)C2)cc1 (stereo not drawn)	15.8µM*	23.1µM*	-12.8%	-1.4%	12.8	4.7%
CC1CCC(C(C)C)C(O)C1 (stereo not drawn)	nt	nt	nt	nt	nt	5.1%
CC(=O)Nc1cc(C(=O)N2CCSCC2)cc2ncn(CCc3ccccn3)c12	-6.0%	-2.8%[9.04 µM]	nt	nt	nt	nt
Cc1ccccc1NC(=O)CCc1c(C)nn(-c2ccc(N3CCOCC3)nn2)c1C	-1.0%	4.9%	-7.3%	-1.6%	9.0	8.2%
O=C(c1ccc(CNS(=O)(=O)c2ccc(Br)cc2)cc1)N1CCCCCC1	?	23.1µM*	-8.6%	?	-4.4	1.4%
O=S1(=O)N=C(Oc2cccc(-c3ccccc3)c2)c2ccccc21	nt	nt	nt	nt	nt	2.3%
CC(C)=CNNC(=O)c1ccc(O)cc1	4.0%	1.6%	-4.2%	-3.6%	nt	nt
COC(=O)[C@]1(C)N[C@H](c2ccc(-c3ccc(Cl)c(Cl)c3)c(OC)c2)[C@@H]2C(=O)N(C)C(=O)[C@@H]21	7.31µM*	9.2µM*	-22.5%	?	-12.5	nt

Screening data (PubChem)
